An excerpt weighted towards active compounds, which were near 11% of everything screened.
G9a block: blocks human histone lysine methyltransferase G9a; Q96KQ7; G9a H3K9 monomethylation, AlphaScreen, 2 h; Potency, µM (titrated, usually from 102 µM), for inactives: top-dose activity, negative = inhibition, usual class: inhibitors; 350,000 tested, 8.8% active; AID 504332; note: % is set by controls: 0 for no effect and ±100 for the full control effect; nearly all actives have a fitted effect of over 75% in size
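Signal arises when biotinylated H3K9 peptide, once monomethylated, bridges streptavidin donor and antibody-captured acceptor beads. Enzyme at 20 nM was preincubated 15 min with test compounds; peptide 500 nM and SAM 20 uM then reacted for 2 h.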
L3MBTL1 inh: blocks human L3MBTL1; Q9Y468; AlphaScreen L3MBTL1–H3K9me1 peptide binding; Potency, µM (titrated, usually from 57.1 µM), inactives show top-dose activity, negative = inhibition, hits mostly inhibitors; 230,000 tested, 0.66% active; AID 485360; note: % is set by controls: 0 for no effect and ±100 for the full control effect; nearly all actives have a fitted effect of over 60% in size
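AlphaScreen assay: L3MBTL1 (50 nM final) was preincubated 30 min at room temperature with biotinylated H3(1-15)K9me1 peptide (75 nM final), then 30 min with library compounds; streptavidin donor and nickel chelate acceptor beads (10 ug/mL final) added, 30 min dark.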
HP1b binding inh: blocks HP1-beta chromodomain binding to methylated histone tails; P83916; AlphaScreen HP1-beta / biotin-H3K9me3 peptide binding; Potency, µM (doses to about 114 µM), inactives show at the highest dose activity change, negative = inhibition, usual class: inhibitors; 390,000 tested, 0.56% active; note: nearly all actives have a fitted effect of over 70% in size
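AlphaScreen: HP1-beta (50 nM) preformed 30 min with biotin-H3(1-18)K9me3 peptide (50 nM) in PBS pH 7.4, 0.01% Tween-20. Compound added for 30 min at RT, then streptavidin donor/nickel chelate acceptor beads (10 ug/mL) for 30 min.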
JMJD2A Tudor inh: blocks the human JMJD2A Tudor domain; O75164; AlphaScreen JMJD2A-Tudor / H3K4me3 peptide binding; Potency, µM (highest dose often 114 µM), inactives show top-dose activity change, negative = inhibition, most hits filed as inhibitors; 390,000 tested, 4.4% active; note: % is set by controls: 0 for no effect and ±100 for the full control effect; nearly all actives have a fitted effect of over 50% in size
BAZ2B block: inhibitors of human BAZ2B bromodomain. AlphaScreen BAZ2B-H3K14Ac peptide displacement. Potency, µM (highest dose often 114 µM), inactives show at the highest dose activity change, negative = inhibition, actives largely listed as inhibitors. 360,000 tested, 4.4% active. AID 504333; note: % is set by controls: 0 for no effect and ±100 for the full control effect; nearly all actives have a fitted effect of over 60% in size
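Protein-peptide AlphaScreen: BAZ2B 50 nM, b-H3K14Ac 50 nM, 1x PBS pH 7.4 + 0.01% Tween-20. Preincubation 30 min RT; cpd 30 min RT (top 110 uM); beads 20 min RT, light-protected.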
* marks the source's active call; other numbers are inactive results; ? = inconclusive; . = no result shown; ! = not active in a repeat; [ ] = another dose, or the depositor's remark. Calls come from the whole dose curve; as a rule, active = well fitted inhibition curve with a large enough effect; inconclusive = small, poorly fitted or top-dose-only effect; inactive = no such curve, though single readings can be large or run the other way. Potency is the fitted concentration of half-maximal effect.

SMILES	G9a block	L3MBTL1 inh	HP1b binding inh	JMJD2A Tudor inh	BAZ2B block
CCOC(=O)C1(CCOC)CCN(Cc2cnc(-c3cccc(C)c3)nc2)CC1	45µM*	-3%	29%	-27%	-1%
COc1ccc(C)cc1NC(=O)C1C2C=CC(C2)C1C(=O)O (stereo unspecified)	-38%	2%	10%	-27%	3%
O=C(Nc1ccc(Cl)cc1)C1C2C=CC3(O2)C1C(=O)N(CCCN1CCCCC1)C3C(=O)NC1CCCCC1 (stereo unspecified)	50µM*	.	11%	-5%	1%
CC(=O)N1CCC2(CCCN(c3ccccn3)C2)CC1	1%[12.7 µM]	.	.	.	.
O=C(O)c1ccc(N/N=C/c2ccc(OC(=O)c3ccccc3Cl)cc2)cc1	2%[59 µM]	-14%	?	?	89µM*
O=C1CC(SCc2nc3ccccc3[nH]2)C(=O)N1c1ccc(Cl)cc1 (stereo unspecified)	18µM*	-5%	43%	-16%	0%
CC(C)Sc1nc2c(c(=O)[nH]c(=O)n2C)n1Cc1ccc(Cl)cc1	?	6%	?	32µM*	6%
CC(C)NC(=O)CSc1cn(CC(=O)N2CCCCCC2)c2ccccc12	-1%[59 µM]	.	-8%	-23%	-10%
C/C(=N\Nc1ccccc1)c1cccc(N)c1	8.9µM*	-5%	?	?	?
Cc1c(NC(=O)c2ccc(C(=O)Nc3c(C)n(C)n(-c4ccccc4)c3=O)cc2)c(=O)n(-c2ccccc2)n1C	-10%[0.501 µM]	0%[2.29 µM]	39%	-3%	10%
COc1cc(C(=O)N/N=C/c2ccc3c(c2)c2ccccc2n3C)ccc1O	22%	.	10%	-14%	-23%
O=C(NC(=S)Nc1cc([N+](=O)[O-])ccc1O)c1cccnc1	11µM*	56%	6%	-4%	2%
CCOC(=O)C1=C(C)N(c2ccccc2)C(=O)C1	5%[59 µM]	0%	-4%	-4%	9%
O=C1CCCC2=C1C1(CCCC1)N=C(Nc1nc3cc4ccccc4cc3o1)N2	.	.	.	89µM*	.
CCOc1ccc(OCC)c(NC(=O)CCc2nc3cccnc3n2Cc2cccs2)c1	-5%[59 µM]	.	34%	-21%	-15%
CCc1ccc2occ(CC(=O)NCc3ccccc3)c2c1	14%[59 µM]	.	57%	13%	42%
O=C1CC(=O)Nc2cc(S(=O)(=O)N3CCN(c4ccc([N+](=O)[O-])cc4)CC3)ccc2N1	13µM*	.	44%	29%	50µM*
O=c1oc2ccccc2c(O)c1C=Nc1cccnc1	50µM*	-4%	-12%	?	-23%
O=S1(=O)c2ccccc2N(Cc2cccc(F)c2)c2ccccc21	10%[59 µM]	.	25%	-13%	-2%
CCOC(=O)CNC(=O)N1CCc2cc(S(=O)(=O)N3CCC(C)CC3)ccc21	-1%[59 µM]	.	17%	-10%	4%
CCCOc1ccc(Cc2nn3c(=O)/c(=C/c4ccco4)sc3nc2=O)cc1	?	?	13%	56µM*	1%
COc1ccc(OC)c(CCNC(=O)c2ccc3c(c2)N(Cc2ccc(F)cc2)CCS3)c1	14%	.	27%	-34%	?
COc1ccc(CNc2nc3ccccc3n2C)c(OC)c1	11%	-4%	22%	-11%	-10%
CCOC(=O)c1c(C)[nH]c(C)c1C(=O)CSc1nnc(-c2ccncc2)n1Cc1ccccc1	56µM*	.	-1%	-22%	?
COc1ccc(N=NC2=C(O)CC(C)(C)CC2=O)c(OC)c1	28µM*	-21%	-19%	-34%	?
SMILES	G9a block	L3MBTL1 inh	HP1b binding inh	JMJD2A Tudor inh	BAZ2B block
COc1ccc(-c2nc(C#N)c(N3CCC(C)CC3)o2)cc1	14µM*	.	-21%	?	5µM*
c1ccc(-c2ccccc2OCCCN2CCOCC2)cc1	.	-13%	?	7.9µM*	18µM*
COc1ccccc1-n1c(CNC(=O)c2cccc([N+](=O)[O-])c2C)n[nH]c1=S	?	.	37%	20µM*	-6%
O=C(Nc1ccc(S(=O)(=O)N2CCCCC2c2cccnc2)cc1)c1ccc(F)cc1 (stereo unspecified)	1%[59 µM]	.	53%[57 µM]	-16%	-14%
Cc1ccccc1NC(=O)CSc1nccn1C	8%[59 µM]	.	42%	-3%	-16%
O=C1O/C(=C/c2ccccc2)c2ccccc21	18%[59 µM]	43%	285%	137%	149%
COc1ccc(NC(=O)CC2C(=O)N(c3cccc(OC)c3)C(=O)N2CCC2=CCCCC2)cc1 (stereo unspecified)	15%[59 µM]	.	35%	-15%	-12%
COCCn1c(SCc2nc3ccccc3c(=O)[nH]2)nc2ccccc2c1=O	5%	-4%	20%	-15%	1%
CC1(CC(=O)N/N=C/c2cc([N+](=O)[O-])c(O)cc2O)OCCO1	40µM*	?	8.9µM*	?	50µM*

Screening data as filed in PubChem BioAssay.
